Source: ChEMBL document CHEMBL1201862, “PubChem BioAssay data set” (2004)
About 4,100 (7.1%) of roughly 58,000 sequences were called active. Rule as the data show it: active = GI50 up to about 1.1 µM and inactive = higher. A selection follows. Measured potencies and affinities stand elsewhere.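 1) Cells in 96-well plates. 2) Compound, 48 h, 5 concentrations. 3) Linear interpolation between surrounding doses. 4) Unreached endpoint = highest concentration. GI50 is the concentration that inhibits growth by half.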

Test system: U-251
Assay: NCI tumour cell line growth inhibition, 48 h

How did the GI50 turn out when “[Bis(aminomethyl)diethylsilane]tetrachloroplatinum(IV), CHEMBL2146203” was run?
Its GI50 is 2 µM.

For “[Bis(aminomethyl)pentamethylenesilane]tetrachloropaltinum(IV), CHEMBL2146204”, which GI50 is on record?
The GI50 was 2.94 µM.

“[Bis(aminomethyl)tetramethylenesilane]tetrachloropaltinum(IV), CHEMBL2146189” was tested. Which GI50 did it give?
Its GI50 is 3.59 µM.

How did the GI50 turn out when “[Bis(aminomethyl)ethylmethylsilane]tetrachloroplatinum(IV), CHEMBL2146192” was run?
The GI50 was 6.07 µM.

With CISPLATIN, CHEMBL11359 as the substance, how does the GI50 read?
The GI50 was 1.92 µM.

“cis-Bis[[(trimethylsilyl)methyl]amino]tetrachloroplatinum(IV), CHEMBL2146191” was tested. Which GI50 did it give?
The GI50 was 14.9 µM.

With “[Bis(aminomethyl)dimethylsilane]dichloroplatinum (II), CHEMBL2146201” as the substance, how does the GI50 read?
The GI50 was 33.5 µM.

“[Bis(aminomethyl)tetramethylenesilane]dichloropaltinum(II), CHEMBL2146205” was tested. Which GI50 did it give?
Its GI50 is 30.3 µM.

With “[Bis(aminomethyl)dimethylsilane]tetrachloroplatinum(IV), CHEMBL2146190” as the substance, how does the GI50 read?
Its GI50 is 9.42 µM.

Which GI50 does the source give for “mu-(1,7-nanodiamine-N,N')bis-(cis-aminedichloroplatimum (II)), CHEMBL2146215” here?
Its GI50 is 10.3 µM.

With “[Bis(aminomethyl)pentamethylenesilane]dichloropaltinum(II), CHEMBL2146202” as the substance, how does the GI50 read?
The GI50 was 2.93 µM.
